This is an account of results in PubChem BioAssay.

Values without a mark were called inactive. The rule behind the calls is not given here.

This assay deals with Pantothenate synthetase (Mycobacterium tuberculosis (strain ATCC 25618 / H37Rv)) (UniProt P9WIL5). In words: Coupled enzyme confirmation of inhibitors against recombinant Mtb PanC (AID 375).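 Note: 0% = full reaction with vehicle and 100% = no enzyme background.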 The conditions noted are these: coupled enzyme assay; at 10 µM, active compounds read high.
Pantothenate synthetase (Mycobacterium tuberculosis (strain ATCC 25618 / H37Rv)), sequence (P9WIL5 whole entry, looked up): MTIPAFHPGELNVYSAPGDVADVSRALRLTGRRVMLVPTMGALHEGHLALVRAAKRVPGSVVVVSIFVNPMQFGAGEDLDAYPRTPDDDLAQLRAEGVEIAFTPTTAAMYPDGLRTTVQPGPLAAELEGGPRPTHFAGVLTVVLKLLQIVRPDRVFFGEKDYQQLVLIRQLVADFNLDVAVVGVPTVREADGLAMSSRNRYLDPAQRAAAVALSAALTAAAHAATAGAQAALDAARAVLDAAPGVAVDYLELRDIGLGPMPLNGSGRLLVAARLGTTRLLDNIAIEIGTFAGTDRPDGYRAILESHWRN
`CCOc1ccc(NC(=O)c2ccncc2)cc1`: the inhibition was 0%. For the molecule `O=c1[nH]c(NCc2ccco2)nnc1Cc1ccccc1Cl`, the inhibition was 0%. The same measure for `COc1cc(C2C(C(=O)c3ccc(C)o3)=C(O)C(=O)N2c2cc(C)on2)cc(Br)c1O` (stereo not drawn): 0%; for `Cc1cnc(-c2nnc(N(C)C(=O)C3CCOC3)s2)cn1` (stereo not drawn): 3%; for `COc1ccccc1NC(=O)C1CC(=O)N(c2ccc(F)cc2)C1` (stereo not drawn): 0%. In the case of `COc1ccc2[nH]c(=O)c(CN(Cc3cccs3)Cc3nnnn3C(C)(C)C)cc2c1` it was 0%; in that of `O=C(OCC(=O)N1CCC(Cc2ccccc2)CC1)c1ccc[nH]c1=O`, 0%; in that of `CN(Cc1cccs1)CC(O)COCc1ccco1` (stereo not drawn), 0%. As to `Cc1c(C(=O)OCC(C)(C)CN(C)C)oc2ccccc12`, the inhibition was 1%. For the molecule `CC(=O)Nc1ccc(S(=O)(=O)NCc2cn3c(C)csc3n2)cc1`, the inhibition is 0%. Consider `O=C(NCCN1CCCCC1)c1ccc(=O)oc1`, for which the inhibition was 7%. For `Cc1ccccc1NC(=O)N1C2CCCC1CC(NC(=O)C1CC1)C2` (stereo not drawn), the inhibition was 14%.

Consider `CCCCc1c(O)nc(SCC(=O)c2ccccc2)[nH]c1=O`, for which the inhibition was 0%. Turning to `Cc1cc2ccccn2c1C(=O)c1ccncc1`, the inhibition is 5%. As to `CC1(C)OC(=O)C(=CNc2ccccc2F)C(=O)O1`, the inhibition is 0%. In the case of `CCOc1ccc2c(c1)n(CO)c(=S)n2CO` it was 0%; in that of `COc1ccc2cc(C#N)c(SCC(=O)N3CCCC3)nc2c1`, 7%; in that of `CS(=O)(=O)N1CCc2cc(C(=O)N3CCCCC3)ccc21`, 2%.

As usually defined, the inhibition is the share of the control response that was lost under treatment.
